{"source": "PubChem BioAssay", "note": "Calls of active or inactive are those of the source.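 The calls were made as follows, unless noted: active = RAM network inhibition above 8.4% in each of two replicates, 3 SD over the compound average; inconclusive = above 8.4% inhibition in only one replicate; inactive = 8.4% inhibition or less in each replicate.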"}
{"test": "inhibitors of the yeast RAM network, pilot screen, dse1pr::URA3 reporter, 5-FOA selection (AID 869;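 active = inhibition over a set limit, the all-compound mean plus 3 SD, in both replicate runs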;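 also: 0% = DMSO wells with no growth and 100% = 10 µM 1-NA-PP1 with full growth; RAM network block rescues cells from 5-FOA so hits raise OD615 growth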)", "conditions": "S. cerevisiae dse1pr::URA3 5-FOA growth, OD615, 2 d; at 10 µM; active compounds read high; strain carries analog-sensitive mutant Cbk1 kinase"}
{"smiles": "O=C(NCc1ccco1)c1cc(S(=O)(=O)N2CCOCC2)ccc1Cl", "inhibition": "3.05% (inactive)"}
{"smiles": "CCCCCOC(=O)NCC(O)c1ccccc1", "note": "(stereo not drawn)", "inhibition": "2.22% (inactive)"}
{"smiles": "CC(NC(=O)c1ccc(Cl)cc1)C(=O)N1CCCCC1", "note": "(stereo not drawn)", "inhibition": "2.58% (inactive)"}
{"smiles": "CCOc1ccc(S(=O)(=O)Nc2ccccc2C(=O)NCC2CCCO2)cc1", "note": "(stereo not drawn)", "inhibition": "1.91% (inactive)"}
{"smiles": "CCOC(=O)c1sc2nc(NC(=O)c3cccs3)sc2c1C", "inhibition": "-0.28% (inactive)"}
{"smiles": "Cc1noc(C)c1S(=O)(=O)NC1CCN(Cc2ccccc2)CC1", "inhibition": "3.14% (inactive)"}
{"smiles": "CCOC(=O)c1ccccc1NC(=O)C1COc2ccccc2O1", "note": "(stereo not drawn)", "inhibition": "1.09% (inactive)"}
{"smiles": "CCOC(=O)N1CCC(NC(=O)C2CCN(Cc3nc(-c4ccc(CC)cc4)oc3C)CC2)CC1", "inhibition": "0.435% (inactive)"}
{"smiles": "Cc1ccc(C2CC(c3cccc(C)c3)n3ncnc3N2)cc1", "note": "(stereo not drawn)", "inhibition": "0.45% (inactive)"}
{"smiles": "CCN1C(=O)C(O)(CC(=O)c2ccc3c(c2)OCCO3)c2ccccc21", "note": "(stereo not drawn)", "inhibition": "0.24% (inactive)"}
{"smiles": "CN(C)c1nc(N)nc(-c2cccnc2)n1", "inhibition": "1.14% (inactive)"}
{"smiles": "CCOC(=O)c1cccc(NC(=O)CNC(=O)C2CCCCC2)c1", "inhibition": "0.655% (inactive)"}
{"smiles": "Cn1cc(S(=O)(=O)Nc2ccc(F)cc2F)c(=O)n(C)c1=O", "inhibition": "1.39% (inactive)"}
{"smiles": "O=C1NCCCC1C(=O)NCCNC(=O)C(F)(F)F", "note": "(stereo not drawn)", "inhibition": "0.3% (inactive)"}
{"smiles": "CCc1ccc(C2CC(c3cccc(Cl)c3)n3nc(N)nc3N2)cc1", "note": "(stereo not drawn)", "inhibition": "2.25% (inactive)"}
{"smiles": "CN1CCN(C(=O)c2ccccc2NC(=O)Cc2ccccc2)CC1", "inhibition": "1.83% (inactive)"}
{"smiles": "Cc1nnc(Sc2nc3c(c(=O)[nH]c(=O)n3C)n2Cc2ccccc2Cl)s1", "inhibition": "1.07% (inactive)"}
{"smiles": "CN(C)CCNC(=O)c1cc2cc(Br)ccc2oc1=O", "inhibition": "0.755% (inactive)"}
{"smiles": "CCOc1ccc(C2CC(c3cccc(OC)c3)Nc3ncnn32)cc1", "note": "(stereo not drawn)", "inhibition": "1.15% (inactive)"}
{"smiles": "COc1ccc(C(=O)N2CCC(C(=O)Nc3cccc(C)c3)CC2)cc1OC", "inhibition": "0.29% (inactive)"}
{"smiles": "CCOC(=O)C1C(=O)N(C(=O)c2cncc(Br)c2)CC1c1ccccc1", "note": "(stereo not drawn)", "inhibition": "0.985% (inactive)"}
{"smiles": "O=C(Nc1nnc(-c2ccc(Cl)cc2)o1)c1ccccc1Br", "inhibition": "0.69% (inactive)"}
{"smiles": "O=C(O)c1cccc2c1C(=O)N(C1CCCCC1)C2", "inhibition": "1.97% (inactive)"}
{"smiles": "CCOC(=O)C1CCCN(C(=O)Cn2nc(CC)n3c(cc4sccc43)c2=O)C1", "note": "(stereo not drawn)", "inhibition": "1.33% (inactive)"}
{"smiles": "CCOCCCNC(=O)C(c1ccc(C)cc1)N(Cc1ccc2c(c1)OCO2)C(=O)CNC(C)=O", "note": "(stereo not drawn)", "inhibition": "0.88% (inactive)"}
{"smiles": "CSc1ccc(Cl)c(C(=O)NCc2ccco2)c1", "inhibition": "2.33% (inactive)"}
{"smiles": "O=C(CSc1ncnc2c1oc1ccccc12)Nc1cccc(C(F)(F)F)c1", "inhibition": "3.52% (inactive)"}
{"smiles": "O=C(Nc1ccc(-c2nc3cccnc3s2)cc1)c1ccco1", "inhibition": "1.75% (inactive)"}
{"smiles": "O=C(O)CN1C(=O)C2C3C=CC(C3)C2C1=O", "note": "(stereo not drawn)", "inhibition": "1.61% (inactive)"}
{"smiles": "CCCn1c(N2CCN(Cc3cccc(C)c3)CC2)nc2c1c(=O)[nH]c(=O)n2C", "inhibition": "1.34% (inactive)"}
{"smiles": "O=C(O)CC(CNS(=O)(=O)c1ccccc1)c1ccccc1", "note": "(stereo not drawn)", "inhibition": "1.54% (inactive)"}
{"smiles": "CC1Cc2nc(SCC(=O)OCc3ccccc3)n(C)c(=O)c2S1", "note": "(stereo not drawn)", "inhibition": "0.69% (inactive)"}
{"smiles": "C=CCn1c(=O)c(C(=O)Nc2ccccc2OC)c(O)c2ccccc21", "inhibition": "2.31% (inactive)"}
{"smiles": "O=C(NCC1CCCO1)c1ccc(CS(=O)(=O)c2ccc(Br)cc2)o1", "note": "(stereo not drawn)", "inhibition": "1.06% (inactive)"}
{"smiles": "Oc1cc(Cc2ccccc2)cnc1CN1CCCCC1", "inhibition": "0.305% (inactive)"}
{"smiles": "CCOc1ccccc1NC(=O)CSc1nnc(-c2ccccn2)n1Cc1ccco1", "inhibition": "0.955% (inactive)"}
{"smiles": "COc1ccc(OC)c2sc(NC(=O)c3ccc(S(=O)(=O)N(C)C)cc3)nc12", "inhibition": "3.56% (inactive)"}
{"smiles": "O=C(CN1C(=O)c2ccccc2S1(=O)=O)NC1CCCCCC1", "inhibition": "0.355% (inactive)"}
{"smiles": "CCN(CCC(=O)Nc1cc(OC)cc(OC)c1)Cc1ccccc1", "inhibition": "2.68% (inactive)"}
{"test": "RAM signaling pathway blockade in yeast – S. cerevisiae, Pdr1DBD-CYC8 efflux-inhibited sensitized strain, primary screen (AID 1298);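 also: 0% = DMSO untreated cells without growth and 100% = 10 µM 1-NA-PP1 full growth; higher means more yeast growth rescued from 5-FOA killing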", "conditions": "S. cerevisiae cbk1-as DSE1-URA3 strain, 5-FOA growth OD615, 2 d; at 50 µM; active compounds read high"}
{"smiles": "O=C(NCc1ccco1)c1cc(S(=O)(=O)N2CCOCC2)ccc1Cl", "RAM network inhibition": "1.96% (inactive)"}
{"smiles": "CCCCCOC(=O)NCC(O)c1ccccc1", "note": "(stereo not drawn)", "RAM network inhibition": "5.59% (inactive)"}
{"smiles": "CC(NC(=O)c1ccc(Cl)cc1)C(=O)N1CCCCC1", "note": "(stereo not drawn)", "RAM network inhibition": "5.32% (inactive)"}
{"smiles": "CCOc1ccc(S(=O)(=O)Nc2ccccc2C(=O)NCC2CCCO2)cc1", "note": "(stereo not drawn)", "RAM network inhibition": "5.77% (inactive)"}
{"smiles": "CCOC(=O)c1sc2nc(NC(=O)c3cccs3)sc2c1C", "RAM network inhibition": "-0.16% (inactive)"}
{"smiles": "Cc1noc(C)c1S(=O)(=O)NC1CCN(Cc2ccccc2)CC1", "RAM network inhibition": "4.49% (inactive)"}
{"smiles": "CCOC(=O)c1ccccc1NC(=O)C1COc2ccccc2O1", "note": "(stereo not drawn)", "RAM network inhibition": "4.22% (inactive)"}
{"smiles": "CCOC(=O)N1CCC(NC(=O)C2CCN(Cc3nc(-c4ccc(CC)cc4)oc3C)CC2)CC1", "RAM network inhibition": "0.29% (inactive)"}
{"smiles": "Cc1ccc(C2CC(c3cccc(C)c3)n3ncnc3N2)cc1", "note": "(stereo not drawn)", "RAM network inhibition": "4.74% (inactive)"}
{"smiles": "CCN1C(=O)C(O)(CC(=O)c2ccc3c(c2)OCCO3)c2ccccc21", "note": "(stereo not drawn)", "RAM network inhibition": "5.92% (inactive)"}
{"smiles": "CN(C)c1nc(N)nc(-c2cccnc2)n1", "RAM network inhibition": "5.69% (inactive)"}
{"smiles": "CCOC(=O)c1cccc(NC(=O)CNC(=O)C2CCCCC2)c1", "RAM network inhibition": "-0.72% (inactive)"}
{"smiles": "Cn1cc(S(=O)(=O)Nc2ccc(F)cc2F)c(=O)n(C)c1=O", "RAM network inhibition": "1.28% (inactive)"}
{"smiles": "O=C1NCCCC1C(=O)NCCNC(=O)C(F)(F)F", "note": "(stereo not drawn)", "RAM network inhibition": "4.25% (inactive)"}
{"smiles": "CCc1ccc(C2CC(c3cccc(Cl)c3)n3nc(N)nc3N2)cc1", "note": "(stereo not drawn)", "RAM network inhibition": "9.11% (inactive)"}
{"smiles": "CN1CCN(C(=O)c2ccccc2NC(=O)Cc2ccccc2)CC1", "RAM network inhibition": "1.81% (inactive)"}
{"smiles": "Cc1nnc(Sc2nc3c(c(=O)[nH]c(=O)n3C)n2Cc2ccccc2Cl)s1", "RAM network inhibition": "2.84% (inactive)"}
{"smiles": "CN(C)CCNC(=O)c1cc2cc(Br)ccc2oc1=O", "RAM network inhibition": "2.26% (inactive)"}
{"smiles": "CCOc1ccc(C2CC(c3cccc(OC)c3)Nc3ncnn32)cc1", "note": "(stereo not drawn)", "RAM network inhibition": "1.4% (inactive)"}
{"smiles": "COc1ccc(C(=O)N2CCC(C(=O)Nc3cccc(C)c3)CC2)cc1OC", "RAM network inhibition": "2.75% (inactive)"}
{"smiles": "CCOC(=O)C1C(=O)N(C(=O)c2cncc(Br)c2)CC1c1ccccc1", "note": "(stereo not drawn)", "RAM network inhibition": "9.56% (inactive)"}
{"smiles": "O=C(Nc1nnc(-c2ccc(Cl)cc2)o1)c1ccccc1Br", "RAM network inhibition": "1.62% (inactive)"}
{"smiles": "O=C(O)c1cccc2c1C(=O)N(C1CCCCC1)C2", "RAM network inhibition": "6.19% (inactive)"}
{"smiles": "CCOC(=O)C1CCCN(C(=O)Cn2nc(CC)n3c(cc4sccc43)c2=O)C1", "note": "(stereo not drawn)", "RAM network inhibition": "8.75% (inactive)"}
{"smiles": "CCOCCCNC(=O)C(c1ccc(C)cc1)N(Cc1ccc2c(c1)OCO2)C(=O)CNC(C)=O", "note": "(stereo not drawn)", "RAM network inhibition": "2.3% (inactive)"}
{"smiles": "CSc1ccc(Cl)c(C(=O)NCc2ccco2)c1", "RAM network inhibition": "5.31% (inactive)"}
{"smiles": "O=C(CSc1ncnc2c1oc1ccccc12)Nc1cccc(C(F)(F)F)c1", "RAM network inhibition": "7.32% (inactive)"}
{"smiles": "O=C(Nc1ccc(-c2nc3cccnc3s2)cc1)c1ccco1", "RAM network inhibition": "-1.95% (inactive)"}
{"smiles": "O=C(O)CN1C(=O)C2C3C=CC(C3)C2C1=O", "note": "(stereo not drawn)", "RAM network inhibition": "2.2% (inactive)"}
{"smiles": "CCCn1c(N2CCN(Cc3cccc(C)c3)CC2)nc2c1c(=O)[nH]c(=O)n2C", "RAM network inhibition": "2.5% (inactive)"}
{"smiles": "O=C(O)CC(CNS(=O)(=O)c1ccccc1)c1ccccc1", "note": "(stereo not drawn)", "RAM network inhibition": "-0.36% (inactive)"}
{"smiles": "CC1Cc2nc(SCC(=O)OCc3ccccc3)n(C)c(=O)c2S1", "note": "(stereo not drawn)", "RAM network inhibition": "6.68% (inactive)"}
{"smiles": "C=CCn1c(=O)c(C(=O)Nc2ccccc2OC)c(O)c2ccccc21", "RAM network inhibition": "1.39% (inactive)"}
{"smiles": "O=C(NCC1CCCO1)c1ccc(CS(=O)(=O)c2ccc(Br)cc2)o1", "note": "(stereo not drawn)", "RAM network inhibition": "2.45% (inactive)"}
{"smiles": "Oc1cc(Cc2ccccc2)cnc1CN1CCCCC1", "RAM network inhibition": "3.35% (inactive)"}
{"smiles": "CCOc1ccccc1NC(=O)CSc1nnc(-c2ccccn2)n1Cc1ccco1", "RAM network inhibition": "3.98% (inactive)"}
{"smiles": "COc1ccc(OC)c2sc(NC(=O)c3ccc(S(=O)(=O)N(C)C)cc3)nc12", "RAM network inhibition": "6.48% (inactive)"}
{"smiles": "O=C(CN1C(=O)c2ccccc2S1(=O)=O)NC1CCCCCC1", "RAM network inhibition": "4.59% (inactive)"}
{"smiles": "CCN(CCC(=O)Nc1cc(OC)cc(OC)c1)Cc1ccccc1", "RAM network inhibition": "3.12% (inactive)"}
